Results published in PubChem BioAssay AID1345085 (National Center for Advancing Translational Sciences (NCATS), 2018).
Records with an inconclusive call do not appear. Active and inactive are the calls of the source. Calls come from the whole dose curve; as a rule, active = well fitted cell-killing curve with a large enough effect; inconclusive = small, poorly fitted or top-dose-only effect, or effect the other way; inactive = no such curve, though single readings can be large or run the other way.

test system: SKOV3; test: Confirmatory qHTS for gynecologic anti-cancer compounds from libraries of approved drugs and bioactive compounds; conditions: gynecologic cancer cell panel viability, ATPlite luminescence, 48 h; series mostly up to 57.6 µM; note: nearly all actives have a fitted effect of over 55% in size
Outline: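 1,000 cells/well; 16 h pre-incubation 37 C, 5% CO2; pin-transferred cpd in DMSO, 11 conc (1:3), 57.5 uM–0.977 nM; 48 h; ATPlite, 15 min RT; luminescence → IC50.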

Row | Compound | outcome
1 | CCC(=O)O[C@H]1CC[C@H]2[C@@H]3CCC4=CC(=O)CC[C@]4(C)[C@H]3CC[C@]12C | inactive
2 | C[C@]12CC[C@H]3[C@@H](CCC4=CC(=O)CC[C@@H]43)[C@@H]1CC[C@@H]2OC(=O)CCc1ccccc1 | inactive
3 | O=C(O)Cc1ccccc1 | inactive
4 | CCOc1ccccc1-n1c(C(C)N2CCN(C(=O)COc3ccc(Cl)cc3)CC2)nc2ccccc2c1=O (stereo not given) | inactive
5 | C=C(C)[C@H]1Cc2c(ccc3c2O[C@@H]2COc4cc(OC)c(OC)cc4[C@@H]2C3=O)O1 | inactive
